Data taken from PubChem BioAssay (EPA / NIEHS).
Records with an inconclusive call do not appear. Calls of active or inactive are those of the source. The calls were made as follows: active = hit-call score of the fitted dose curve at least 0.9, where 1 is the maximum; inconclusive = response in the unintended direction; inactive = score below 0.9.

Target: human Vitamin D Receptor (VDR), VDR (gene 7421) (UniProt P11473)
Assay: ATG_VDR_TRANS: Attagene TRANS-FACTORIAL HepG2 Assay for human Vitamin D Receptor (VDR) (AID 2283022)
Summary of the method: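 Steps: transfect HepG2 with GAL4-UAS-driven reporter constructs; dose compounds 24 h; isolate RNA, reverse-transcribe, PCR-amplify with 6-FAM-labelled primer extension and HpaI digestion; quantify fragments by capillary electrophoresis relative to DMSO.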

Sequence of human Vitamin D Receptor (VDR), VDR (gene 7421) (P11473 whole entry, looked up): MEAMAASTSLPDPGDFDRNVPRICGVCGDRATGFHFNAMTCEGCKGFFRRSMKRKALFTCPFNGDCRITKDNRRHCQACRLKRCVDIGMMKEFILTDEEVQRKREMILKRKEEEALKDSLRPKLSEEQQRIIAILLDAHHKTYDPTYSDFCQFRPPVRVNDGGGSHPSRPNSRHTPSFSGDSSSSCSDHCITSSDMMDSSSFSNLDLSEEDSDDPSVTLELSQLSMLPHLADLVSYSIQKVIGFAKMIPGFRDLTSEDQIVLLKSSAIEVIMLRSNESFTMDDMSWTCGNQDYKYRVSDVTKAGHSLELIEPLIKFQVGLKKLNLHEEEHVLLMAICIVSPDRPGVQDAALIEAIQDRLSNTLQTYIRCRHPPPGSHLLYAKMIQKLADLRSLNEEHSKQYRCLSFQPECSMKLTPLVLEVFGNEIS

Q: CC(=O)c1ccc(S(=O)(=O)NC(=O)NC2CCCCC2)cc1 was tested. Which outcome did it give?
A: inactive

Q: For CCCC=C(C=O)CC, which outcome is on record?
A: inactive

Q: How did the outcome turn out when CC(C)(C)NC(=O)[C@H]1CC[C@H]2[C@@H]3CC[C@H]4NC(=O)C=C[C@]4(C)[C@H]3CC[C@]12C was run?
A: inactive

Q: How did the outcome turn out when Oc1ccc(-c2ccccc2)c(Cl)c1 was run?
A: inactive

Q: How did the outcome turn out when O=C1CCCCC1C1CCCCC1 (centres undefined) was run?
A: inactive

Q: How did the outcome turn out when CCCCCCOc1ccc(N)cc1 was run?
A: inactive

Q: For CCCCCCCCCCCCCC(=O)OC(C)C, which outcome is on record?
A: inactive

Q: How did the outcome turn out when CCCCCCCCCCCCc1ccc(O)cc1 was run?
A: inactive

Q: For C=CCOC(=O)c1ccc(C(=O)OCC=C)c(C(=O)OCC=C)c1, which outcome is on record?
A: inactive

Q: N#Cc1ccc(C(c2ccc(C#N)cc2)n2cncn2)cc1 was tested. Which outcome did it give?
A: inactive

Q: O=S(=O)(O)c1ccc(Nc2nc(Nc3ccc(C=Cc4ccc(Nc5nc(Nc6ccc(S(=O)(=O)O)cc6)nc(N(CCO)CCO)n5)cc4S(=O)(=O)O)c(S(=O)(=O)O)c3)nc(N(CCO)CCO)n2)cc1 was tested. Which outcome did it give?
A: inactive

Q: How did the outcome turn out when CCc1cccc(CC)c1 was run?
A: inactive

Q: For Nc1ccnc(=O)[nH]1, which outcome is on record?
A: inactive

Q: For C=C(C)C(=O)OCC(O)COc1ccc(C(C)(C)c2ccc(OCC(O)COC(=O)C(=C)C)cc2)cc1 (centres undefined), which outcome is on record?
A: inactive

Q: For O=C(Nc1ccccc1)c1cc(Cl)ccc1O, which outcome is on record?
A: inactive

Q: For C=C(C)C(=O)OCCOC(=O)C(=C)C, which outcome is on record?
A: inactive

Q: With CC(=O)OCC=C(C)C as the compound, how does the outcome read?
A: inactive

Q: With CCN(CC)c1cccc(C)c1 as the compound, how does the outcome read?
A: inactive

Q: For CC1=CCC2CC1C2(C)C (centres undefined), which outcome is on record?
A: inactive

Q: For CCCCCCCCCCCC(=O)OCC, which outcome is on record?
A: inactive

Q: For COc1nccnc1CC(C)C, which outcome is on record?
A: inactive

Q: CCCCNS(=O)(=O)c1ccccc1 was tested. Which outcome did it give?
A: inactive

Q: Which outcome does the source give for O=C(Cl)c1ccc(C(=O)Cl)cc1 here?
A: inactive

Q: Which outcome does the source give for C=C[C@@]1(C)CC(=O)[C@]2(O)[C@@]3(C)[C@@H](O)CCC(C)(C)[C@@H]3[C@H](O)[C@H](OC(C)=O)[C@@]2(C)O1 here?
A: inactive

Q: How did the outcome turn out when CCCc1ccc(O)c(OC)c1 was run?
A: inactive

Q: How did the outcome turn out when O=C(O)c1ccc2c(c1)C(=O)OC2=O was run?
A: inactive

Q: COC(Cc1ccccc1)OC was tested. Which outcome did it give?
A: inactive

Q: With [Cl][Sc]([Cl])[Cl] as the compound, how does the outcome read?
A: inactive

Q: How did the outcome turn out when CCCCOC(=O)CCC(C)=O was run?
A: inactive

Q: Cc1c[nH]c(=O)[nH]c1=O was tested. Which outcome did it give?
A: inactive

Q: CCCCCCO was tested. Which outcome did it give?
A: inactive

Q: How did the outcome turn out when O=C(O)/C=C/c1ccccc1 was run?
A: inactive

Q: Which outcome does the source give for CCCCC/C=C\C/C=C\CCCCCCCC(=O)O here?
A: inactive

Q: With CCCC(CC)c1ccccc1 (centres undefined) as the compound, how does the outcome read?
A: inactive
